Records with an inconclusive call do not appear. Activity calls are given as the source filed them. Unless noted, calls come from the whole dose curve; as a rule, active = well fitted curve in the direction sought with a large enough effect; inconclusive = small, poorly fitted or top-dose-only effect, or another doubt; inactive = no such curve, though single readings can be large; an effect the other way counts as inactive or inconclusive.
How the values were obtained:
[1] = target: ATP-dependent 6-phosphofructokinase (Trypanosoma brucei brucei) (UniProt O15648); assay: qHTS Assay to Find Inhibitors of T. brucei phosphofructokinase: hit validation (AID 492961); note: % is set by controls: 0 for no effect and ±100 for the full control effect
Procedure, shortened: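 Luminescence from ADP-Glo reports ADP generated as T. brucei PFK (1.25 nM) phosphorylates 0.5 mM fructose-6-phosphate using 0.1 mM ATP. Reactions ran 45 min at room temperature, pH 8.0.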

[2] = target: Ubiquitin carboxyl-terminal hydrolase 1 (Homo sapiens) (UniProt O94782); assay: Inhibitors of USP1/UAF1: Pilot qHTS (AID 504865);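 note: rhodamine fluorescence freed from ubiquitin-rhodamine substrate followed over time; top concentration of the series differs between compounds; % is set by controls: 0 for no effect and ±100 for the full control effect; nearly all actives have a fitted effect of over 35% in size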
Procedure, shortened: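 USP1/UAF1 complex (1nM) preincubated with compound 15 min at room temperature, then Ub-Rho substrate (150nM final) added. Fluorescence read kinetically at 480/540 nm, 6 reads every 60 seconds. Buffer: 50mM HEPES pH 7.8, 0.5mM EDTA, 0.1 mg/ml BSA, 1mM TCEP, 0.01% Tween-20.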

[3] = target: Luciferin 4-monooxygenase (Photinus pyralis) (UniProt P08659); assay: Biochemical firefly luciferase enzyme assay for NPC (AID 624030);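 note: purified P. pyralis luciferase at 10 nM with luciferin and ATP substrate; 0% = DMSO and -100% = full luciferase inhibition by PTC124 control; nearly all actives have a fitted effect of over 70% in size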
Procedure, shortened: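 Purified P. pyralis luciferase at 10 nM in 50 mM Tris Acetate (final), luminescence read within 5 minutes of enzyme addition to compounds. Activity normalised to PTC124 versus DMSO; concentration-response curves classed by r2, magnitude and activity.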

[4] = S16 Schwann cell viability assay (CellTiter-Glo assay) (AID 624031);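 note: native untransfected S16 rat Schwann cells; plate controls were DMSO-treated cells for no effect and cell-free wells for full effect; nearly all actives have a fitted effect of over 70% in size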
Procedure, shortened: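 Counter-screen for cytotoxicity: parental S16 rat Schwann cells lacking the PMP22 reporters, treated 24 h with compound, viability from cellular ATP by CellTiter-Glo luminescence, normalized to DMSO (0%) and no-cell wells.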

[5] = S16 Schwann cell PMP22 intronic element firefly luciferase assay (AID 624032);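 note: plate controls were DMSO for no effect and PTC124 positive control mean for full effect; nearly all actives have a fitted effect of over 30% in size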
Procedure, shortened: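 Rat S16 Schwann cells stably carrying firefly luciferase driven by a PMP22 intronic element, in 10% FBS, treated 24 h at 37 C. ONE-Glo luminescence normalized to PTC124 control and DMSO (0%); curves classed by r2, magnitude and activity.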

[6] = S16 Schwann cell PMP22 intronic element beta-lactamase assay (AID 624044; calls by dose curve;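 note: 0% = DMSO and -100% = potassium clavulanate positive control; nearly all actives have a fitted effect of over 15% in size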); settings: S16 rat Schwann cells, PMP22 element beta-lactamase FRET, 24 h; ratio activity, negative = inhibition: at 38.3 µM (top of the series)
Procedure, shortened: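 Rat S16 Schwann cells with beta-Lac driven by a PMP22 intronic element, compound-treated 24 h at 37 °C. LiveBLAzer FRET B/G read: 460 nm normalized to potassium clavulanate vs DMSO; 535 nm FRET as viability; concentration-effect curves classified.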

[7] = qHTS profiling for inhibitors of Plasmodium falciparum proliferation (AID 504749);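 note: 0% = DMSO vehicle and full inhibition = artemisinin control; nearly all actives have a fitted effect of over 60% in size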; settings: P. falciparum in erythrocytes, SYBR Green DNA, 72 h, at 28.7 µM (top of the series)
Procedure, shortened: (§1)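 Readout was DNA-dye fluorescence from lysed cultures, ex 485/em 535 nm. Parasitized red cells had grown 72 h with compound; data scaled between 0.29 uM artemisinin and DMSO wells and corrected using vehicle-only plates.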

[8] = test system: 3D7; assay: as above; settings: P. falciparum in erythrocytes, SYBR Green DNA, 72 h; series mostly up to 28.7 µM
Procedure, shortened: as §1

[9] = test system: 7G8; assay: as above; settings: P. falciparum in erythrocytes, SYBR Green DNA, 72 h; series mostly up to 28.7 µM
Procedure, shortened: as §1

[10] = test system: AA1029; assay: as above; settings: P. falciparum in erythrocytes, SYBR Green DNA, 72 h; series mostly up to 28.7 µM
Procedure, shortened: as §1

[11] = test system: AS120; assay: as above; settings: P. falciparum in erythrocytes, SYBR Green DNA, 72 h; series mostly up to 28.7 µM
Procedure, shortened: as §1

[12] = test system: ATS189; assay: as above; settings: P. falciparum in erythrocytes, SYBR Green DNA, 72 h; series mostly up to 28.7 µM
Procedure, shortened: as §1

[13] = test system: ATS95; assay: as above; settings: P. falciparum in erythrocytes, SYBR Green DNA, 72 h; series mostly up to 28.7 µM
Procedure, shortened: as §1

[14] = test system: C2A; assay: as above; settings: P. falciparum in erythrocytes, SYBR Green DNA, 72 h; series mostly up to 28.7 µM
Procedure, shortened: as §1

[15] = test system: CP185; assay: as above; settings: P. falciparum in erythrocytes, SYBR Green DNA, 72 h; series mostly up to 28.7 µM
Procedure, shortened: as §1

[16] = test system: CP191; assay: as above; settings: P. falciparum in erythrocytes, SYBR Green DNA, 72 h; series mostly up to 28.7 µM
Procedure, shortened: as §1

[17] = test system: CP192; assay: as above; settings: P. falciparum in erythrocytes, SYBR Green DNA, 72 h; series mostly up to 28.7 µM
Procedure, shortened: as §1

[18] = test system: CP194; assay: as above; settings: P. falciparum in erythrocytes, SYBR Green DNA, 72 h; series mostly up to 28.7 µM
Procedure, shortened: as §1

[19] = test system: CP201; assay: as above; settings: P. falciparum in erythrocytes, SYBR Green DNA, 72 h; series mostly up to 28.7 µM
Procedure, shortened: as §1

[20] = test system: CP203; assay: as above; settings: P. falciparum in erythrocytes, SYBR Green DNA, 72 h; series mostly up to 28.7 µM
Procedure, shortened: as §1

[21] = test system: CP211; assay: as above; settings: P. falciparum in erythrocytes, SYBR Green DNA, 72 h; series mostly up to 28.7 µM
Procedure, shortened: as §1

[22] = test system: CP215; assay: as above; settings: P. falciparum in erythrocytes, SYBR Green DNA, 72 h; series mostly up to 28.7 µM
Procedure, shortened: as §1

[23] = test system: CP217; assay: as above; settings: P. falciparum in erythrocytes, SYBR Green DNA, 72 h; series mostly up to 28.7 µM
Procedure, shortened: as §1

[24] = test system: CP237; assay: as above; settings: P. falciparum in erythrocytes, SYBR Green DNA, 72 h; series mostly up to 28.7 µM
Procedure, shortened: as §1

[25] = test system: CP238; assay: as above; settings: P. falciparum in erythrocytes, SYBR Green DNA, 72 h; series mostly up to 28.7 µM
Procedure, shortened: as §1

[26] = test system: CP247; assay: as above; settings: P. falciparum in erythrocytes, SYBR Green DNA, 72 h; series mostly up to 28.7 µM
Procedure, shortened: as §1

[27] = test system: CP250; assay: as above; settings: P. falciparum in erythrocytes, SYBR Green DNA, 72 h; series mostly up to 28.7 µM
Procedure, shortened: as §1

[28] = test system: CP252; assay: as above; settings: P. falciparum in erythrocytes, SYBR Green DNA, 72 h; series mostly up to 28.7 µM
Procedure, shortened: as §1

[29] = test system: CP256; assay: as above; settings: P. falciparum in erythrocytes, SYBR Green DNA, 72 h; series mostly up to 28.7 µM
Procedure, shortened: as §1

[30] = test system: CP260; assay: as above; settings: P. falciparum in erythrocytes, SYBR Green DNA, 72 h; series mostly up to 28.7 µM
Procedure, shortened: as §1

[31] = test system: CP262; assay: as above; settings: P. falciparum in erythrocytes, SYBR Green DNA, 72 h; series mostly up to 28.7 µM
Procedure, shortened: as §1

[32] = test system: CP265; assay: as above; settings: P. falciparum in erythrocytes, SYBR Green DNA, 72 h; series mostly up to 28.7 µM
Procedure, shortened: as §1

Luciferin 4-monooxygenase (Photinus pyralis), sequence (P08659 whole entry, looked up): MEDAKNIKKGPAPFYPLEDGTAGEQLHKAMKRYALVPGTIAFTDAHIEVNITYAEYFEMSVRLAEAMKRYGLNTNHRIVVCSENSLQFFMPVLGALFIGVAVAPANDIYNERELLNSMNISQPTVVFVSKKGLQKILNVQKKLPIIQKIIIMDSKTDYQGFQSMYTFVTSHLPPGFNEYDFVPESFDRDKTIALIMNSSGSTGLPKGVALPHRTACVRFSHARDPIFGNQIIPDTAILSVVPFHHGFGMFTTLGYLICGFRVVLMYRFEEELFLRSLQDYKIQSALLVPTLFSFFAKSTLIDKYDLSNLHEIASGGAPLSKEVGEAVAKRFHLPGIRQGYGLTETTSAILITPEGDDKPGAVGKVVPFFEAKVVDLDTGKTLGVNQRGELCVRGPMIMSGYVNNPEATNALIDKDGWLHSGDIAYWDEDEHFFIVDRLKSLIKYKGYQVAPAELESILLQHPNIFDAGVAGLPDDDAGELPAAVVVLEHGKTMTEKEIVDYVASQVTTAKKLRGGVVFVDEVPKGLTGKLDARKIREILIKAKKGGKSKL
Ubiquitin carboxyl-terminal hydrolase 1 (Homo sapiens), sequence (O94782 whole entry, looked up): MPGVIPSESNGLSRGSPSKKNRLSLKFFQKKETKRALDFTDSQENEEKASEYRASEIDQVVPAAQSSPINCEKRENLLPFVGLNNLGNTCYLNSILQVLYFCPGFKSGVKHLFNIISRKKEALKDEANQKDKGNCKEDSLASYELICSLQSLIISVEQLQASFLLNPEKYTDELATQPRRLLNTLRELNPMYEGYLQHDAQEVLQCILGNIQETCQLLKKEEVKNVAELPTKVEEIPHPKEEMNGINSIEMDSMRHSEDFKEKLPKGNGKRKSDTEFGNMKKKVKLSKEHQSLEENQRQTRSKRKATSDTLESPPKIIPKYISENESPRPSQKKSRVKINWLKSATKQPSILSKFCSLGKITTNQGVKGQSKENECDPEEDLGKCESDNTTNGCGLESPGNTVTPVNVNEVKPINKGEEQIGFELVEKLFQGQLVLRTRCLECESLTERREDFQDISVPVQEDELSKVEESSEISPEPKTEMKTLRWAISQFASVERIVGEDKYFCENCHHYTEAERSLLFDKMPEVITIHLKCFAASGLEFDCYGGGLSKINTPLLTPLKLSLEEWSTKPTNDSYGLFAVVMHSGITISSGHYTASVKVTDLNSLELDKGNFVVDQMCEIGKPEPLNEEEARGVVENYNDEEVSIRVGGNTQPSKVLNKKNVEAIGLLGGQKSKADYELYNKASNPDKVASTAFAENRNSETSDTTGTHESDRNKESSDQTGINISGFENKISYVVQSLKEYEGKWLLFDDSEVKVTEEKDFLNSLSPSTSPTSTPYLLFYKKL
ATP-dependent 6-phosphofructokinase (Trypanosoma brucei brucei), sequence (O15648 whole entry, looked up): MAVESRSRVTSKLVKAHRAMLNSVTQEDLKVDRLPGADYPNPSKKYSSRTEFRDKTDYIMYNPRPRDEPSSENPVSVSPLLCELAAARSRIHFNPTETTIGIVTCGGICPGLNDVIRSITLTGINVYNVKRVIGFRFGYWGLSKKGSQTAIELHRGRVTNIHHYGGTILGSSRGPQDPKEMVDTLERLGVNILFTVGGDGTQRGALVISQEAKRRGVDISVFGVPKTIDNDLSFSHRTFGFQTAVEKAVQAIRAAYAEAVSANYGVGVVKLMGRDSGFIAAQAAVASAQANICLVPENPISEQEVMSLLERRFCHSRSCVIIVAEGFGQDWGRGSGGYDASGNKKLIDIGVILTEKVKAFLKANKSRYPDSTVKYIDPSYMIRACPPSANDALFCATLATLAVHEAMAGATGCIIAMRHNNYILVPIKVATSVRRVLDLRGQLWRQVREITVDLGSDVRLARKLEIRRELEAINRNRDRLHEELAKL

CC(O)C(N)C(=O)O (stereo not drawn)
inactive: Potency [1] | Potency [2] | Potency [3] | Potency [4] | Potency [5] | Potency [6] | activity, negative = inhibition ([7]; parasite line A) 4.5% | activity, negative = inhibition ([7]; parasite line B) 11.6% | Potency [8] | Potency [9] | Potency [10] | Potency [11] | Potency [12] | Potency [13] | Potency [14] | Potency [15] | Potency [16] | Potency [17] | Potency [18] | Potency [19] | Potency [20] | Potency [21] | Potency [22] | Potency [23] | Potency [24] | Potency [25] | Potency [26] | Potency [27] | Potency [28] | Potency [29] | Potency [30] | Potency [31] | Potency [32]

— PubChem BioAssay (NCATS)
